Source: the supplement of paper PMC9446081
± gives the standard deviation of the averaged measurements.

Assays:
Assay in all cases: relative enzymatic activity vs untreated control (fraction); higher = less inhibition
Conditions in all cases: 100 µM; incubation time: 2 h at 37 C
[1] = test system: DNA gyrase
Description: (§1)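 In vitro enzymatic inhibition assays (ProFoldin kits) for 12 purified essential E. coli enzymes or complexes, each treated with 218 active antibacterial compounds at 100 µM for 2 h at 37°C. Read-outs were fluorescence or absorbance (phosphate detection, dye binding), converted to activity via standard curves and expressed relative to untreated DMSO controls.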

[2] = target: DNA helicase (UniProt P0ACB1)
Description: as §1

[3] = target: DNA ligase (UniProt B1XA82)
Description: as §1

[4] = target: DNA polymerase (UniProt P10443)
Description: as §1

[5] = target: DNA primase (UniProt P0ABS7)
Description: as §1

[6] = target: GlmU (UniProt A7ZTU1)
Description: as §1

[7] = target: Guanlyate kinase (UniProt Q0TBG1)
Description: as §1

[8] = target: MurA (UniProt Q3YX52)
Description: as §1

[9] = target: T1, MurD (UniProt P14900)
T1 sequence (whole entry): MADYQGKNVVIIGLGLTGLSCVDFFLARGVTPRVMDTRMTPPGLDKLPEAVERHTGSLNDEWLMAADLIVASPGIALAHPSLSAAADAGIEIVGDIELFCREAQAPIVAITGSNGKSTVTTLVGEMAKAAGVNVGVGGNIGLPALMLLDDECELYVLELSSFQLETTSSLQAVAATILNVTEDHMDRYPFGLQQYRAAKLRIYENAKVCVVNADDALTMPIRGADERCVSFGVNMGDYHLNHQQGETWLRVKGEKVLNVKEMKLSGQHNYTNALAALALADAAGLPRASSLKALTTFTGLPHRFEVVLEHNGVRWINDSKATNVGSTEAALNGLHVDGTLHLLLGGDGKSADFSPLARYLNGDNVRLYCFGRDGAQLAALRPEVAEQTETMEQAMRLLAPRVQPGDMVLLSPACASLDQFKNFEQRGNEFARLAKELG
Description: as §1

[10] = target: T2, MurF (UniProt P11880)
T2 sequence (whole entry): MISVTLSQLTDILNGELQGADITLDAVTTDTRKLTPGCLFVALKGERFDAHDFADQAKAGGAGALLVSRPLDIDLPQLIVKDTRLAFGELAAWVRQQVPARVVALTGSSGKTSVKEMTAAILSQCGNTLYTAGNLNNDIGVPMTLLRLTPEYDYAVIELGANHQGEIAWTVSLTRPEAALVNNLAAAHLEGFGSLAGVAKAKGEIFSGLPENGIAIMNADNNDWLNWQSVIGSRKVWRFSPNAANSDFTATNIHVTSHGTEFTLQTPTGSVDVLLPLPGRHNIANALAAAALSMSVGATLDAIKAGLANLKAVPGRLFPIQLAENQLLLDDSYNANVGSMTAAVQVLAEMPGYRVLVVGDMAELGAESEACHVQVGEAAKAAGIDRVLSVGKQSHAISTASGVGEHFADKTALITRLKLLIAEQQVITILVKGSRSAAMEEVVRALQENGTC
Description: as §1

[11] = test system: RNA polymerase
Description: as §1

Guanlyate kinase, sequence (Q0TBG1 whole entry): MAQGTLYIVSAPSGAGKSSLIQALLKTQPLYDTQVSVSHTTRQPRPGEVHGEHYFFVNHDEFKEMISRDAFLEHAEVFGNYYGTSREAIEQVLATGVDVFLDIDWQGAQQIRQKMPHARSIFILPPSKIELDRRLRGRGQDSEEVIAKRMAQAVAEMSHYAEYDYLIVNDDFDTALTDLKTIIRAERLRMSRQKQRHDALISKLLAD
DNA primase, sequence (P0ABS7 whole entry): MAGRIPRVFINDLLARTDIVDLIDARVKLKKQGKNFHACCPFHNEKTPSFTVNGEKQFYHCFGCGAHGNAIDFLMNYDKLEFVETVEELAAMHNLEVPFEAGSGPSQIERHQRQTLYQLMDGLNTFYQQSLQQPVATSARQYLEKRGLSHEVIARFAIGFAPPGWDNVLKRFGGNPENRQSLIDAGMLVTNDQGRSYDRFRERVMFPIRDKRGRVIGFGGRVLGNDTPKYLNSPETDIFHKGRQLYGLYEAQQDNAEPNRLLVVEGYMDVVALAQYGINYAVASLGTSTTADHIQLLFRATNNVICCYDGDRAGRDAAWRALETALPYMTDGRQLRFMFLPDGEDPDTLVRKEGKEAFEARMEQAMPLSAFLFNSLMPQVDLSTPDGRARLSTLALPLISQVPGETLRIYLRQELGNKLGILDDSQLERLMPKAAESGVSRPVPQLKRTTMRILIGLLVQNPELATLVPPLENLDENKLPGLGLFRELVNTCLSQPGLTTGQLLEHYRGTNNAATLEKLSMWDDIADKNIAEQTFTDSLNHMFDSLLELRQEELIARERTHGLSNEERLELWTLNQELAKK
DNA ligase, sequence (B1XA82 whole entry): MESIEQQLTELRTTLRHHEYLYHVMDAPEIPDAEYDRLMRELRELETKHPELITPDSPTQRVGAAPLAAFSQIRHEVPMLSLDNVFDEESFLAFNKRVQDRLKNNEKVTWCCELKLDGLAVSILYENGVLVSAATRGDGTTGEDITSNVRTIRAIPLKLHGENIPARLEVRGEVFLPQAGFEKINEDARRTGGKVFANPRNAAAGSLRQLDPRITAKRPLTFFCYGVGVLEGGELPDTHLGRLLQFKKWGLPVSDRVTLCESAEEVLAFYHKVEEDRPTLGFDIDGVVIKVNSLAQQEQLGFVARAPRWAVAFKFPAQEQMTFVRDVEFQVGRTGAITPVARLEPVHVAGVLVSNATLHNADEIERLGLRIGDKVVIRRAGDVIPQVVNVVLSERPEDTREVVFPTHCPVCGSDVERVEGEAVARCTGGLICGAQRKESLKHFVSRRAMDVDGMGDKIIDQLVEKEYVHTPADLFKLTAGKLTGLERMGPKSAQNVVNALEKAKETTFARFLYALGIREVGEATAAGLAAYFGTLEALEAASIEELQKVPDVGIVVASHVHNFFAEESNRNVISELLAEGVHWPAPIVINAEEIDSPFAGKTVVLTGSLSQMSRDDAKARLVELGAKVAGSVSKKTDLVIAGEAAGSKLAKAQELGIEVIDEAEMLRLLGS
DNA helicase, sequence (P0ACB1 whole entry): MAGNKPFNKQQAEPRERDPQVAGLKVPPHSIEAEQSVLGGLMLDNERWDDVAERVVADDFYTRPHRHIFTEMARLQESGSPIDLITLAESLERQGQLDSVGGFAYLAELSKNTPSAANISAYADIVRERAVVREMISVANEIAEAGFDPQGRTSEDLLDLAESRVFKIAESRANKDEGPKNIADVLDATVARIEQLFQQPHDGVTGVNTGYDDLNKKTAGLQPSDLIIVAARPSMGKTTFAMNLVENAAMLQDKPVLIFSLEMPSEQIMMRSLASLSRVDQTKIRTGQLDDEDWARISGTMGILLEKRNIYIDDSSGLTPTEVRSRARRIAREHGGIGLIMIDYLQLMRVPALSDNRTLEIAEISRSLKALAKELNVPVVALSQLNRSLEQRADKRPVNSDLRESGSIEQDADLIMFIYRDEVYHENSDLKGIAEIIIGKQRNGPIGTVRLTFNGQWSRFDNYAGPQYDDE
GlmU, sequence (A7ZTU1 whole entry, looked up): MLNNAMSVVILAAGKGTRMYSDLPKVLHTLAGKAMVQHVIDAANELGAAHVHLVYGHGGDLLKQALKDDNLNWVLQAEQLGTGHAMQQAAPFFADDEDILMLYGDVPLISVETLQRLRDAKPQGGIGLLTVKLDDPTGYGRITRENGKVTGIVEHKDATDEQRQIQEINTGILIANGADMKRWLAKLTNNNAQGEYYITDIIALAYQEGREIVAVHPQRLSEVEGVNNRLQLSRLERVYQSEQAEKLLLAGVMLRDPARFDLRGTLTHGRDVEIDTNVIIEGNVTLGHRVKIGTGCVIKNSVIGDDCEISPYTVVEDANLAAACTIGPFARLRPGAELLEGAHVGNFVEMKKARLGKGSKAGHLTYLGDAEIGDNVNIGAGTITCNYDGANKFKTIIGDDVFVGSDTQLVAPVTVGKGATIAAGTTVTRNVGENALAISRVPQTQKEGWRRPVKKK
MurA, sequence (Q3YX52 whole entry): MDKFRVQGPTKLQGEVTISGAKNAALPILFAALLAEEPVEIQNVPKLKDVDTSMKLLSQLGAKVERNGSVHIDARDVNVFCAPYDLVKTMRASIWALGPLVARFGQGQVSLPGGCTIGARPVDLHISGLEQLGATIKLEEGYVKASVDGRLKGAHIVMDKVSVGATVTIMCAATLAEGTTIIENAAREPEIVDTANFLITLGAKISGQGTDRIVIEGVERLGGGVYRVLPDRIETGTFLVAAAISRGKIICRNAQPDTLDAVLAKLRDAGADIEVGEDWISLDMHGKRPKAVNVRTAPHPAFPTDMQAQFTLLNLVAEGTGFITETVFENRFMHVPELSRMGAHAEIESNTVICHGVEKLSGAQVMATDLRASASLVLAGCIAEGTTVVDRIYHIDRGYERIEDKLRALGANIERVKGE
DNA polymerase, sequence (P10443 whole entry): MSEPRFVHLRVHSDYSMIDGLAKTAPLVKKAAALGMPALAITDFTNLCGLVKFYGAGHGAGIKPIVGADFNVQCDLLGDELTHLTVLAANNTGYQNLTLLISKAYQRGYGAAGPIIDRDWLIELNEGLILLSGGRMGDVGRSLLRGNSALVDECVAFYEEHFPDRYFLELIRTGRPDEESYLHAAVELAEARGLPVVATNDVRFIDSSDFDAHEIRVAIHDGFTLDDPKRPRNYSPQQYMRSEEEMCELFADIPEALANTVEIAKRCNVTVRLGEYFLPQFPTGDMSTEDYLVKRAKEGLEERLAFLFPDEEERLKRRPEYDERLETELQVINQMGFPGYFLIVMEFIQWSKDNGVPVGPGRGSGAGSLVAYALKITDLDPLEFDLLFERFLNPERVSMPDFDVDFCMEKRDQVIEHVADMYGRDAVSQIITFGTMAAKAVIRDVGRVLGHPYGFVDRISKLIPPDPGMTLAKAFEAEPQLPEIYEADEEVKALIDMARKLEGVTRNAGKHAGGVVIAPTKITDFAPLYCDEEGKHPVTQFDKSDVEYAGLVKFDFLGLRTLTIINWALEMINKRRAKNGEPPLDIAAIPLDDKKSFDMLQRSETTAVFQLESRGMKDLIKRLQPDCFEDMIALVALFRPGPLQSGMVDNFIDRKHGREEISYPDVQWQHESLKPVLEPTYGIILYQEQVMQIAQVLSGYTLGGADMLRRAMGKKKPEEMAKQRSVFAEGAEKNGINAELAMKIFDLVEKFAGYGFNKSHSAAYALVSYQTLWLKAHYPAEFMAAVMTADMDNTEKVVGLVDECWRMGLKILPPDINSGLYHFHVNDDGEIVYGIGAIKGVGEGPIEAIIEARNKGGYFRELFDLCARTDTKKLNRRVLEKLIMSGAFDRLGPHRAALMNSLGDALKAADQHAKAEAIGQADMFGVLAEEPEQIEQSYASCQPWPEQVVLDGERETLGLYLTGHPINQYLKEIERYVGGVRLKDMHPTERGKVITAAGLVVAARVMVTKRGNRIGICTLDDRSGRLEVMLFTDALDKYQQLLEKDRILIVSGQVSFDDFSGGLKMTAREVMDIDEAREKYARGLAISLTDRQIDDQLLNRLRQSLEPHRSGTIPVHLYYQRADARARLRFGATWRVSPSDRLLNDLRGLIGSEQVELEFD

NC(C(=O)NC1C(=O)N2C(C(=O)O)=C(Cl)CSC12)c1ccccc1 (stereo not drawn)
relative enzymatic activity [1]: 1.09 ± 0.06 | relative enzymatic activity [2]: 0.441 ± 0.046 | relative enzymatic activity [3]: 1.07 ± 0.039 | relative enzymatic activity [4]: 1.38 ± 0.51 | relative enzymatic activity [5]: 0.74 ± 0.23 | relative enzymatic activity [6]: 0.982 ± 0.015 | relative enzymatic activity [7]: 1.04 ± 0.088 | relative enzymatic activity [8]: 0.0755 ± 0.013 | relative enzymatic activity [9]: 0.58 ± 0.4 | relative enzymatic activity [10]: 0.945 ± 0.26 | relative enzymatic activity [11]: 0.971 ± 0.085

CN(C)C1C(O)=C(C(N)=O)C(=O)C2(O)C(O)=C3C(=O)c4c(O)cccc4C(C)(O)C3C(O)C12.Cl (stereo not drawn)
relative enzymatic activity [1]: 0.0137 ± 0.019 | relative enzymatic activity [2]: 0.171 ± 0.03 | relative enzymatic activity [3]: 0.908 ± 0.21 | relative enzymatic activity [4]: 0.4407 ± 0.0041 | relative enzymatic activity [5]: 0.517 ± 0.0096 | relative enzymatic activity [6]: 1.02 ± 0.013 | relative enzymatic activity [7]: 0.521 ± 0.0059 | relative enzymatic activity [8]: 0.0726 ± 0.028 | relative enzymatic activity [9]: 0.635 ± 0.42 | relative enzymatic activity [10]: 1.02 ± 0.25 | relative enzymatic activity [11]: 0.177 ± 0.017

COc1cc(Cc2cnc(N)nc2N)cc(OC)c1OC
relative enzymatic activity [1]: 0.772 ± 0.45 | relative enzymatic activity [2]: 0.617 ± 0.18 | relative enzymatic activity [3]: 1.12 ± 0.24 | relative enzymatic activity [4]: 1.36 ± 0.46 | relative enzymatic activity [5]: 0.685 ± 0.15 | relative enzymatic activity [6]: 1.009 ± 0.0036 | relative enzymatic activity [7]: 1.01 ± 0.05 | relative enzymatic activity [8]: 0.706 ± 0.023 | relative enzymatic activity [9]: 0.589 ± 0.4 | relative enzymatic activity [10]: 0.569 ± 0.81 | relative enzymatic activity [11]: 0.887 ± 0.074

O=C(O)c1c(O)c2c([nH]c1=O)CCCC2
relative enzymatic activity [1]: 0.374 ± 0.066 | relative enzymatic activity [2]: 0.479 ± 0.056 | relative enzymatic activity [3]: 1.18 ± 0.34 | relative enzymatic activity [4]: 1.08 ± 0.16 | relative enzymatic activity [5]: 0.752 ± 0.029 | relative enzymatic activity [6]: 0.975 ± 0.042 | relative enzymatic activity [7]: 0.874 ± 0.041 | relative enzymatic activity [8]: 0.769 ± 0.13 | relative enzymatic activity [9]: 0.611 ± 0.39 | relative enzymatic activity [10]: 0.899 ± 0.18 | relative enzymatic activity [11]: 0.636 ± 0.18

CCOC(=O)CCC(=O)O[C@H]1[C@H](O[C@@H]2[C@@H](C)[C@H](O[C@H]3C[C@@](C)(OC)[C@@H](O)[C@H](C)O3)[C@@H](C)C(=O)O[C@H](CC)[C@@](C)(O)[C@H](O)[C@@H](C)C(=O)[C@H](C)C[C@@]2(C)O)O[C@H](C)C[C@@H]1N(C)C
relative enzymatic activity [1]: 0.685 ± 0.3 | relative enzymatic activity [2]: 0.691 ± 0.34 | relative enzymatic activity [3]: 0.982 ± 0.061 | relative enzymatic activity [4]: 1.17 ± 0.28 | relative enzymatic activity [5]: 0.835 ± 0.0032 | relative enzymatic activity [6]: 1.018 ± 0.0098 | relative enzymatic activity [7]: 0.941 ± 0.052 | relative enzymatic activity [8]: 0.816 ± 0.11 | relative enzymatic activity [9]: 0.599 ± 0.4 | relative enzymatic activity [10]: 0.961 ± 0.23 | relative enzymatic activity [11]: 0.831 ± 0.037

CNC1C(O)C(NC)C2OC3(O)C(=O)CC(C)OC3OC2C1O.Cl.Cl (stereo not drawn)
relative enzymatic activity [1]: 0.963 ± 0.22 | relative enzymatic activity [2]: 0.484 ± 0.0079 | relative enzymatic activity [3]: 1.07 ± 0.22 | relative enzymatic activity [4]: 1.35 ± 0.45 | relative enzymatic activity [5]: 0.693 ± 0.19 | relative enzymatic activity [6]: 1.02 ± 0.015 | relative enzymatic activity [7]: 0.421 ± 0.021 | relative enzymatic activity [8]: 0.4888 ± 0.0032 | relative enzymatic activity [9]: 0.533 ± 0.35 | relative enzymatic activity [10]: 0.898 ± 0.16 | relative enzymatic activity [11]: 0.871 ± 0.064

C[C@H]1c2cccc(O)c2C(=O)C2=C(O)[C@]3(O)C(=O)[C@@H](C(N)=O)C(=O)[C@@H](N(C)C)[C@@H]3[C@@H](O)[C@@H]21
relative enzymatic activity [1]: 0.782 ± 0.34 | relative enzymatic activity [2]: 0.508 ± 0.05 | relative enzymatic activity [3]: 0.954 ± 0.14 | relative enzymatic activity [4]: 1.17 ± 0.29 | relative enzymatic activity [5]: 0.8317 ± 0.0057 | relative enzymatic activity [6]: 0.934 ± 0.018 | relative enzymatic activity [7]: 0.958 ± 0.081 | relative enzymatic activity [8]: 0.673 ± 0.19 | relative enzymatic activity [9]: 0.601 ± 0.41 | relative enzymatic activity [10]: 0.937 ± 0.26 | relative enzymatic activity [11]: 0.882 ± 0.078

NC[C@H]1OB(O)c2c(OCCCO)cccc21
relative enzymatic activity [1]: 0.84 ± 0.32 | relative enzymatic activity [2]: 0.308 ± 0.43 | relative enzymatic activity [3]: 0.887 ± 0.13 | relative enzymatic activity [4]: 1.08 ± 0.082 | relative enzymatic activity [5]: 0.8235 ± 0.0023 | relative enzymatic activity [6]: 0.922 ± 0.11 | relative enzymatic activity [7]: 0.991 ± 0.1 | relative enzymatic activity [8]: 0.709 ± 0.16 | relative enzymatic activity [9]: 0.564 ± 0.35 | relative enzymatic activity [10]: 1.17 ± 0.024 | relative enzymatic activity [11]: 0.871 ± 0.073

O=c1[nH]cc(F)c(=O)[nH]1
relative enzymatic activity [1]: 0.73 ± 0.39 | relative enzymatic activity [2]: 0.568 ± 0.12 | relative enzymatic activity [3]: 0.9871 ± 0.0093 | relative enzymatic activity [4]: 0.593 ± 0.47 | relative enzymatic activity [5]: 0.852 ± 0.023 | relative enzymatic activity [6]: 0.981 ± 0.051 | relative enzymatic activity [7]: 0.86 ± 0.071 | relative enzymatic activity [8]: 0.673 ± 0.18 | relative enzymatic activity [9]: 0.572 ± 0.36 | relative enzymatic activity [10]: 0.972 ± 0.2 | relative enzymatic activity [11]: 0.688 ± 0.065

CC1CCC2(C)C(C=O)=CCCC2C1(C)CC1OC(O)C(=O)C12CO2 (stereo not drawn)
relative enzymatic activity [1]: 0.075 ± 0.11 | relative enzymatic activity [2]: 0.688 ± 0.45 | relative enzymatic activity [3]: 1.12 ± 0.035 | relative enzymatic activity [4]: 1.15 ± 0.2 | relative enzymatic activity [5]: 0.89 ± 0.017 | relative enzymatic activity [6]: 1.008 ± 0.0078 | relative enzymatic activity [7]: 0.956 ± 0.024 | relative enzymatic activity [8]: 0.662 ± 0.12 | relative enzymatic activity [9]: 0.612 ± 0.41 | relative enzymatic activity [10]: 0.577 ± 0.81 | relative enzymatic activity [11]: 1.06 ± 0.13

CC1COc2c(N3CCN(C)CC3)c(F)cc3c(=O)c(C(=O)O)cn1c23 (stereo not drawn)
relative enzymatic activity [1]: 0.0425 ± 0.06 | relative enzymatic activity [2]: 0.698 ± 0.077 | relative enzymatic activity [3]: 1.39 ± 0.046 | relative enzymatic activity [4]: 1.3 ± 0.35 | relative enzymatic activity [5]: 0.722 ± 0.2 | relative enzymatic activity [6]: 1.1 ± 0.2 | relative enzymatic activity [7]: 0.937 ± 0.12 | relative enzymatic activity [8]: 0.757 ± 0.05 | relative enzymatic activity [9]: 0.584 ± 0.4 | relative enzymatic activity [10]: 0.976 ± 0.2 | relative enzymatic activity [11]: 1.16 ± 0.38

COC1(NC(=O)C(C(=O)[O-])c2ccc(O)cc2)C(=O)N2C(C(=O)[O-])=C(CSc3nnnn3C)COC21.[Na+].[Na+] (stereo not drawn)
relative enzymatic activity [1]: 1.04 ± 0.15 | relative enzymatic activity [2]: 0.607 ± 0.17 | relative enzymatic activity [3]: 1.25 ± 0.16 | relative enzymatic activity [4]: 1.27 ± 0.34 | relative enzymatic activity [5]: 0.693 ± 0.17 | relative enzymatic activity [6]: 0.998 ± 0.085 | relative enzymatic activity [7]: 1.02 ± 0.11 | relative enzymatic activity [8]: 0.069 ± 0.017 | relative enzymatic activity [9]: 0.584 ± 0.39 | relative enzymatic activity [10]: 0.913 ± 0.23 | relative enzymatic activity [11]: 0.848 ± 0.071

Nc1nc(/C(=N/O)C(=O)N[C@@H]2C(=O)N3C(C(=O)O)=C(/C=C4\CCN([C@@H]5CCNC5)C4=O)CS[C@H]23)ns1
relative enzymatic activity [1]: 0.279 ± 0.18 | relative enzymatic activity [2]: 0.389 ± 0.35 | relative enzymatic activity [3]: 0.901 ± 0.11 | relative enzymatic activity [4]: 1.08 ± 0.3 | relative enzymatic activity [5]: 0.816 ± 0.035 | relative enzymatic activity [6]: 0.83 ± 0.021 | relative enzymatic activity [7]: 0.881 ± 0.12 | relative enzymatic activity [8]: 0.0852 ± 0.03 | relative enzymatic activity [9]: 0.57 ± 0.38 | relative enzymatic activity [10]: 1.1 ± 0.069 | relative enzymatic activity [11]: 0.561 ± 0.045
